Each structure is given as a SMILES string. Compounds without any hit were thinned out: in the full panel of roughly 83,000, 20% have a hit.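 A percent growth of 40 corresponds to 60% growth inhibition; 0 means no net growth; -100 means all cells died. Active threshold: below 10.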 Unmarked numbers belong to inactive results.

In this assay the test system is OVCAR-4 ovarian. In words: NCI-60 one-dose screen, 48 h (100 = growth as untreated, 0 = no growth, -100 = all killed). The following applies: 10 µM unless noted.
As for `NC[C@@H]1CCN(c2cc3c(cc2F)c(=O)n(N)c(=O)n3Cc2ccc(-c3ccccc3)cc2)C1`, the growth is 97.4%.

For the compound `O=C(/C(=C/c1ccc([N+](=O)[O-])cc1)SCc1ccc(F)cc1)c1ccc(Cl)cc1`, the growth was 57.8%.

On to `COc1ccc(Cl)c([N+](=O)[O-])c1`, for which the growth is 101%.

As for `COc1cc(C)ccc1Oc1nc(Nc2ccc(N3CCOCC3)cc2)ncc1N=Cc1cc(C(F)(F)F)cc(C(F)(F)F)c1`, the growth is 71%.

Turning to `c1ccc(-c2cn3ccnc3c(-c3ccc4c(c3)ncn4C3CCCCC3)n2)cc1`, the growth was 101%.

In the case of `Nc1c(C(=O)Nc2cccc3ccccc23)sc2nc3c(cc12)COCC3`, the growth is 73.4%.

`O=C1CCC23OC(C(O)c4ccccc4N12)C1C(Br)=NOC13` (centres undefined): the growth is 95.4%.

As for `O=Cc1[nH]c(Sc2ccccc2)c2ccccc12`, the growth was 58.3%.

Take `CCOC(=O)c1sc(/N=C2\NC(=O)/C(=C/c3ccc(N4CCN(C)CC4)cc3)S2)nc1C`: the growth is 103%.

In the case of `COc1cc(C2=NN(c3ccccc3)C(c3cccc(Nc4ccnc5cc(C(F)(F)F)ccc45)c3)C2)cc(OC)c1OC` (centres undefined), the growth was 91%.

Turning to `COc1ccc(-c2cc(-c3nnc(SCC(=O)Nc4ccc(/C(C)=N\O)cc4)n3-c3ccccc3)c3cc(OC)ccc3n2)cc1`, the growth is 92.1%.

For the compound `COc1ccc(OCC(=O)OC(C)C)cc1`, the growth is 101%.

As for `CC1=C(CCCOC(=O)NCCCl)C2=C(C)C3(CC3)[C@@](C)(O)C(=O)C2=C1`, the growth is 14.6%.

With `Nc1ccccc1NS(=O)(=O)c1ccc(Cl)cc1`, the growth is 100%.
